ST2 inh: inhibitors of human ST2 (IL1RL1) binding to IL-33, primary screen, biochemical, AlphaLISA | AlphaLISA ST2-Fc/biotin-IL-33 interaction, 1 h | inhibition, % for hits at 17 µM | hit rate 2.3% among 78,000; in the data active = inhibition above about 30%
Target sequence (Q01638 whole entry, looked up): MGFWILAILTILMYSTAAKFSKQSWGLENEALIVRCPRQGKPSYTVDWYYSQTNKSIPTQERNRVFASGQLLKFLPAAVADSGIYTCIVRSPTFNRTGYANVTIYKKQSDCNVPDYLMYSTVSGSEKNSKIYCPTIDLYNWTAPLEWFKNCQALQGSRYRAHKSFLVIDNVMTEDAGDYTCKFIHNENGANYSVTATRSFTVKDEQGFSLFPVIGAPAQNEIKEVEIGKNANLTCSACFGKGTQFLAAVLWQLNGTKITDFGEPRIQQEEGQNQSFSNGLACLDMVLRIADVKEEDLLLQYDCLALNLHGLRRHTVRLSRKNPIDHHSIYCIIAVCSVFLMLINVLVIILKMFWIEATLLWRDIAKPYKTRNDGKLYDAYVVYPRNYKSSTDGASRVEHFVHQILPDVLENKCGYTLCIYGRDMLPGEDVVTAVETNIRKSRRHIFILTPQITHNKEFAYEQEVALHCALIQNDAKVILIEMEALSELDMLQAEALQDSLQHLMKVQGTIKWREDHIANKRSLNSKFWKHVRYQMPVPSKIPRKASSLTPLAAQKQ
Numbers without * were called inactive; ! = a repeat was not active. Many of the other results were omitted from the sample, so hits are more common in it than they were.

How did Cc1ccc(NC(=O)COc2ccc(Cl)cc2)cc1[N+](=O)[O-] do in these assays?
ST2 inh: inactive

How did COc1ccccc1/C=C1\SC(N2CC(C)OC(C)C2)=NC1=O (stereo not drawn) do in these assays?
ST2 inh: inactive

Results for O=[N+]([O-])c1ccccc1CN1C[C@H](O)C[C@H]1c1nc(Cc2ccc(F)cc2Cl)no1 ?
ST2 inh: inactive

How did COc1ccc(C2C(C#N)=C(N)Oc3n[nH]c(-c4ccc5ccccc5c4)c32)cc1OC (stereo not drawn) do in these assays?
ST2 inh: inactive

What do the screens show for `CN1C[C@@H](NC(=O)NC2CCCCC2)C[C@H]1c1nc(-c2ccccc2)no1`?
ST2 inh: 82%*

Results for O=C1Nc2ccccc2C(O)(C(=O)NCCC2=CCCCC2)N1c1ccc(Cl)cc1 (stereo not drawn) ?
ST2 inh: inactive

How did Nc1nonc1-c1noc(COc2ccc(F)cc2)n1 do in these assays?
ST2 inh: inactive

What do the screens show for `c1ccc2c(CN3CCOCC3)ccnc2c1`?
ST2 inh: 40%*

What do the screens show for `COc1ccc(CCN2CCC(CN(C)Cc3cnc[nH]3)CC2)cc1`?
ST2 inh: inactive

How did Cc1cc2c(cc1C(=O)N1CCC(Cc3cccc(C(N)=O)c3)C1)OCCO2 (stereo not drawn) do in these assays?
ST2 inh: inactive

How did COc1ccc(NC(=O)C(C)(C)Oc2ccc(Cl)cc2)cc1OC do in these assays?
ST2 inh: inactive

Results for COc1cc(C=C2C(=O)OC(C)(c3ccccc3)OC2=O)ccc1OCc1cccc(C(=O)O)c1 (stereo not drawn) ?
ST2 inh: inactive

What do the screens show for `Cc1cc2c(cc1[N+](=O)[O-])C(=O)c1cc3ccccc3nc1-2`?
ST2 inh: 36%*

How did N#CCOc1nc(N2CCCCC2)nc(N2CCCCC2)n1 do in these assays?
ST2 inh: inactive

What do the screens show for `Cc1cc(C)n(-c2cccc(CN(C)C(=O)Cn3nnnc3CN3CCCC3)c2)n1`?
ST2 inh: inactive

Results for CC1NC(=O)NC1CCCCC(=O)O (stereo not drawn) ?
ST2 inh: 46%*

How did c1ccc(-c2nc[nH]c2-c2ccccc2Cn2cccn2)cc1 do in these assays?
ST2 inh: inactive

How did COc1ccc(NC(=O)c2oc3ccccc3c2NC(=O)COc2ccc(F)cc2)cc1 do in these assays?
ST2 inh: inactive

Results for C=CCOC(=O)NCc1cnn2ccccc12 ?
ST2 inh: 40%*

What do the screens show for `O=C(C1CNCCN1C(=O)c1cc2c(s1)CCCC2)N1CCOCC1` (stereo not drawn)?
ST2 inh: inactive

How did O=C1NC(=O)/C(=C\c2ccc(-c3ccc(Cl)c([N+](=O)[O-])c3)o2)S1 do in these assays?
ST2 inh: 69%*

Results for N#Cc1c(-c2ccccc2)cc(-c2cccs2)nc1Br ?
ST2 inh: inactive

How did COc1ccc2nc(N3CCC(C(=O)NCCCN4C(C)CCCC4C)CC3)sc2c1 (stereo not drawn) do in these assays?
ST2 inh: inactive

Results for CCn1c(/C=C/c2ccc(F)cc2)nc2ccccc2c1=O ?
ST2 inh: inactive

How did O=C(O)CCCc1c[nH]c2ccccc12 do in these assays?
ST2 inh: inactive

What do the screens show for `CCOc1ccc2nc(C)cc(Nc3ccccc3OC)c2c1`?
ST2 inh: inactive

How did C=CCn1c(O)c(C2=c3cc(Br)ccc3=NC2=O)c2ccccc21 do in these assays?
ST2 inh: 37%*

What do the screens show for `O=C(O)C[C@@H]1CCN(C(=O)c2ccco2)C[C@@H]1CCN1CCN(c2ccccc2)CC1`?
ST2 inh: inactive

Results for COc1ccccc1CNC(=O)c1cccc(F)c1 ?
ST2 inh: inactive

Results for O=c1c2c[nH]c3ccccc3nc-2c2ccccc12 ?
ST2 inh: 42%*

Results for CCOc1cc(/C=C2/NC(=O)NC2=O)ccc1OCc1ccccc1C#N ?
ST2 inh: inactive

What do the screens show for `CCC(CC)N(CCc1ccccc1)C(=O)c1cnc(C)[nH]c1=O`?
ST2 inh: inactive

What do the screens show for `CC(C)OCCCNC(=O)CN1C(=O)/C(=C\c2ccc(C(F)(F)F)cc2)Sc2ccccc21`?
ST2 inh: inactive

What do the screens show for `O=c1oc2ccc(Br)cc2cc1-c1nc(-c2cccs2)cs1`?
ST2 inh: 30%*

Results for O=[N+]([O-])C=C(c1ccccc1)c1ccccc1 ?
ST2 inh: 39%*

What do the screens show for `COCCCN1C(=O)N(Cc2ccccc2)C(=O)C12CCN(Cc1c(F)cccc1Cl)CC2`?
ST2 inh: 32%*

How did COc1c(C)c(C(C)(O)/C=C(\C)C(O)/C(C)=C/C2(C)OC(C)C3(C)OC23)oc(=O)c1C (stereo not drawn) do in these assays?
ST2 inh: inactive

What do the screens show for `O=[N+]([O-])c1cc(C=Nc2ccc(N3CCOCC3)cc2)ccc1Cl`?
ST2 inh: 48%*

What do the screens show for `[O-][n+]1cccc2c(Br)cc(Br)c(O)c21`?
ST2 inh: 30%*

How did Cc1c(CN2CCC(CCC(=O)NCc3ccc(F)cc3)CC2)[nH]c2ccccc12 do in these assays?
ST2 inh: inactive

What do the screens show for `Cn1cnc2c(cnn2-c2ccc(F)cc2)c1=O`?
ST2 inh: inactive

What do the screens show for `COCc1nc(NCc2cnc3c(C)cccn23)c2cnn(C)c2n1`?
ST2 inh: inactive

How did COc1ccccc1CN1CCCCCC1 do in these assays?
ST2 inh: inactive

How did COc1cccc(CC(=O)N[C@@H]2c3ccccc3C3(CCNCC3)[C@H]2O)c1 do in these assays?
ST2 inh: inactive

Results for COc1ccc2nc3oc(C(=O)N4CCOCC4)cc3cc2c1 ?
ST2 inh: inactive

What do the screens show for `CC1CCN(CN2CC(Cn3c4ccccc4c4ccccc43)OC2=O)CC1` (stereo not drawn)?
ST2 inh: inactive

How did COc1ccc(C2CC(c3ccccc3)=NN2C(=O)c2cc(OC)c(OC)c(OC)c2)cc1 (stereo not drawn) do in these assays?
ST2 inh: inactive

How did Brc1cccc(Oc2cccnc2)c1 do in these assays?
ST2 inh: inactive

Results for COc1ccccc1N1C(=O)C2C(c3cccs3)NC(Cc3ccccc3)(C(=O)O)C2C1=O (stereo not drawn) ?
ST2 inh: inactive

Results for O=C1N(CCc2ccccc2)C[C@@H]2C[C@@H](c3cnc(-c4ccccc4)s3)N3CCC[C@@]123 ?
ST2 inh: inactive

What do the screens show for `Cc1noc([C@@H]2C[C@H](NS(=O)(=O)c3ccccc3)CN2C)n1`?
ST2 inh: inactive

How did COCc1ccc(C(=O)NCc2ccc3c(c2)n(C)c(=O)n3C)o1 do in these assays?
ST2 inh: inactive

Results for O=C(Cc1ccccc1)Nc1c(F)c(F)c(F)c(F)c1F ?
ST2 inh: inactive

Results for Nc1cc(-c2ccc3c(c2)OC[C@@H](N2CCCC2)[C@@H]3O)c2cc[nH]c2n1 ?
ST2 inh: inactive

Screening data as filed in PubChem BioAssay.
